Measured values published in PubChem BioAssay (NCI).
About 83,000 compounds went through this panel and 20% of them were active in at least one assay; those are over-represented in the sample as a whole.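 A percent growth of 40 corresponds to 60% growth inhibition; 0 means no net growth; -100 means all cells died. Active threshold: below 10.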 Values without a mark were called inactive. Active and inactive are the calls of the source.

Key:
Assay in all cases: NCI-60 one-dose screen, 48 h (100 = growth as untreated, 0 = no growth, -100 = all killed)
Settings in all cases: 10 µM unless noted
[1] = system: NCI-H23 lung
[2] = system: NCI-H226 lung
[3] = system: NCI-H322M lung
[4] = system: HOP-62 NSCLC
[5] = system: NCI-H460 lung
[6] = system: HOP-92 NSCLC
[7] = system: NCI-H522 lung
[8] = system: A549/ATCC NSCLC
[9] = system: 786-0 renal
[10] = system: COLO 205 colon
[11] = system: DU-145 prostate
[12] = system: K-562 leukemia
[13] = system: MALME-3M melanoma
[14] = system: MDA-MB-231 breast
[15] = system: RXF 393 renal
[16] = system: SF-268 CNS
[17] = system: SF-295 CNS
[18] = system: SF-539 CNS
[19] = system: UACC-257 melanoma
[20] = system: M14 melanoma

Structure (SMILES) | growth [1] | growth [2] | growth [3] | growth [4] | growth [5] | growth [6] | growth [7] | growth [8] | growth [9] | growth [10] | growth [11] | growth [12] | growth [13] | growth [14] | growth [15] | growth [16] | growth [17] | growth [18] | growth [19] | growth [20]
O=C(/C=C/c1cn(-c2ccccc2)nc1-c1ccc([N+](=O)[O-])cc1)c1ccc(Cl)cc1 | 48.4% | 39% | 75.1% | 24.5% | 29.1% | 58.5% | 23.3% | 61.8% | -92.5% (active) | 40.2% | 20.4% | 12.4% | 49.7% | 14.7% | 27.3% | 34.5% | 77% | 30% | 103% | 37.8%
O=S(=O)(Nc1ccccc1)c1ccc(C2CC3(Cl)C(Cl)=C(Cl)C2(Cl)C3(Cl)Cl)cc1 (stereo not given) | 22.1% | 74.3% | 61.5% | 51.4% | 21.1% | -10.3% (active) | 29.9% | 30.2% | 32.4% | 29.2% | 66.4% | 27% | 35.1% | 59.3% | 32.9% | 57.2% | 8.38% (active) | 72.9% | 36.8% | 52.6%
COc1ccc(-c2nc3c(c(-c4ccccc4)nn3-c3ccccc3)c(-c3ccc(N4CCN(C)CC4)cc3)c2C#N)cc1 | 98.6% | 94.2% | 97.5% | 103% | 101% | 83.2% | 94.4% | 89.3% | 78.9% | 114% | 92.9% | 8.47% (active) | 94.6% | 97.9% | 76% | 105% | 107% | 95.7% | 95.5% | 104%
O=C(Cn1c(=O)sc2ccccc21)NNS(=O)(=O)c1ccccc1[N+](=O)[O-] | 98.6% | 101% | 104% | 108% | 108% | 104% | 88.5% | 103% | 104% | 110% | 105% | 98.9% | 99.9% | 104% | 119% | 97% | 103% | 99% | 99.7% | 99.4%
COc1cc(/C=C\c2cc(/C=C\c3ccc(O)c(OC)c3)n(C(=O)COc3ccc(Cl)cc3Cl)n2)ccc1O | 14.1% | 26.5% | 40.8% | 11.3% | 9.28% (active) | 12.5% | -28.7% (active) | 10.6% | 13.7% | 82.4% | 16.5% | 4.41% (active) | 12.1% | 10.1% | -9.98% (active) | 20.2% | 23.1% | 8.64% (active) | 41.9% | 4.34% (active)
C=C1C(=O)O[C@H]2[C@H]1CC/C(COC(=O)N[C@H]1C[C@H](O[C@H]3C[C@](O)(C(=O)CO)Cc4c(O)c5c(c(O)c43)C(=O)c3c(OC)cccc3C5=O)O[C@@H](C)[C@H]1O)=C\CC[C@@]1(C)O[C@@H]21 | 91.1% | 58.2% | 98.7% | 78.7% | 63.4% | -5.4% (active) | -50.2% (active) | 77.2% | 43.1% | 36.2% | 69% | 7.56% (active) | -28.6% (active) | 11% | 19.2% | 64.2% | 102% | 20.8% | 61.4% | 82.6%
O=C(O)/C(=C\c1ccc(Cl)cc1)c1ccc(Cl)cc1 | 90.8% | 99.1% | 92.2% | 104% | 97.5% | 67.7% | 81.9% | 88.5% | 90.3% | 117% | 107% | 43.8% | 81.5% | 92.9% | 78.8% | 96.5% | 118% | 95.2% | 85.8% | 95.8%
